# Assay results published in the supplement of paper PMC10849652.
# The full data set covers some 7,900 targets. This sample favours those with a hit. About 0.6% of all pairs of compound and target were hits. A number with no mark means an inactive call.
# Compound: CC1=C2C(=CC=C1)N=C(N(C2=O)C3=CC=CC=C3C)CN4C=NC5=C(N=CN=C54)N
# Assay: log2 fold change, soluble protein after heating vs DMSO (PISA); higher = thermal stabilisation; K562 cells, 10 uM, 30 min; active = over 0.2 and 3.5 SD of the protein, either way, in both replicates (recomputed)
# Method in brief: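 Aliquots of K562 cells (2×10^6 cells/mL) treated with 10 μM compound for 30 min were heated for 3 min over 48°C-58°C. After pooling and extraction in PBS with 0.5% NP-40 at 4°C, soluble protein from a 21,000xg, 90 min spin was quantified by TMTpro 16plex LC-MS/MS with channel sums equalised. Thermal stability is expressed against control samples, from duplicates, as a log2 fold change.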
# UniProt P45983, sequence (P45983 whole entry, looked up): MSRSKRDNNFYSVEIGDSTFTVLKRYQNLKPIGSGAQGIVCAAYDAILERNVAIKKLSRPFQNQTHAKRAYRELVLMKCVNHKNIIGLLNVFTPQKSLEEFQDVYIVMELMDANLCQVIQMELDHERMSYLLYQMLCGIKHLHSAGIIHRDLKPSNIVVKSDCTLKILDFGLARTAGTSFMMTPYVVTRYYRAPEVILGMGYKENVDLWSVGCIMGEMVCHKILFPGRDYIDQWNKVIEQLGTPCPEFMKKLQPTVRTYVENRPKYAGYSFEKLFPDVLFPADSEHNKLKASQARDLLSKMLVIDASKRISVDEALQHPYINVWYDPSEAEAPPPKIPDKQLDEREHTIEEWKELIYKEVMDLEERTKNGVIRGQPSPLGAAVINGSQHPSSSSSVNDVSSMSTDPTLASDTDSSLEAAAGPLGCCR
# UniProt Q6N075, sequence (Q6N075 whole entry, looked up): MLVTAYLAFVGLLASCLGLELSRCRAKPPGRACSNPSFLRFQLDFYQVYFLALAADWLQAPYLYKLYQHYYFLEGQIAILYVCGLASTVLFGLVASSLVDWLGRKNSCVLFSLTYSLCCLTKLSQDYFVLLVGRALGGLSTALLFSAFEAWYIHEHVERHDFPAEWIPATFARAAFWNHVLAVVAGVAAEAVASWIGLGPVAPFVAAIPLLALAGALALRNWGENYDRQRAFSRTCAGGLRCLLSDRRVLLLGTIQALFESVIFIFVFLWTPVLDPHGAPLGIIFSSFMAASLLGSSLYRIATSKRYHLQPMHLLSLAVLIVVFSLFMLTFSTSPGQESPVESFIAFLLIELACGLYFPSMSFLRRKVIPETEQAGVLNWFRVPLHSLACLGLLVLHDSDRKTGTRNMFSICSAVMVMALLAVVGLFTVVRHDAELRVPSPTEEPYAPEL
# UniProt P52294, sequence (P52294 whole entry, looked up): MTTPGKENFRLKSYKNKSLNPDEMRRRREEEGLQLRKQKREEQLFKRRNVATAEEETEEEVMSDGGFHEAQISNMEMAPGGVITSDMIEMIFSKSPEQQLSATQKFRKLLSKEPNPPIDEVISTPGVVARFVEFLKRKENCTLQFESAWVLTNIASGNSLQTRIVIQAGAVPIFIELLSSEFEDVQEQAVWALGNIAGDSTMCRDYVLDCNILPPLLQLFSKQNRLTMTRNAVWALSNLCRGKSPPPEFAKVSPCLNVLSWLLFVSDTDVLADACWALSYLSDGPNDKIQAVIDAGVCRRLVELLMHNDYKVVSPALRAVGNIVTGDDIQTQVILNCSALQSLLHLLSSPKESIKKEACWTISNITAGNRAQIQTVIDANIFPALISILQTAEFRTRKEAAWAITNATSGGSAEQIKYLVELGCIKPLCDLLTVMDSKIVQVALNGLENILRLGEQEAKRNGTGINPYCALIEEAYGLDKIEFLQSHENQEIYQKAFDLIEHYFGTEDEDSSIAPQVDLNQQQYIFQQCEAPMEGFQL
# UniProt P49441, sequence (P49441 whole entry, looked up): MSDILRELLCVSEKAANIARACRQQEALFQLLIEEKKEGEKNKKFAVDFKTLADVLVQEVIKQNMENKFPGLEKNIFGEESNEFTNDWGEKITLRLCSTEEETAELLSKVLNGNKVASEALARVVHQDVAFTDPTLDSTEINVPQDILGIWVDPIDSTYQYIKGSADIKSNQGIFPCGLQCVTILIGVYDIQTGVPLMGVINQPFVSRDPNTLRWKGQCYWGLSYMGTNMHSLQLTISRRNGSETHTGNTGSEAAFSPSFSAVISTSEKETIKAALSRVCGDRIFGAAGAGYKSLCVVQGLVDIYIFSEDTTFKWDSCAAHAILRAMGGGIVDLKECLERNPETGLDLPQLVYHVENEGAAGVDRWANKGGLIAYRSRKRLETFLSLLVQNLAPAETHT
# UniProt P27816, sequence (P27816 whole entry, looked up): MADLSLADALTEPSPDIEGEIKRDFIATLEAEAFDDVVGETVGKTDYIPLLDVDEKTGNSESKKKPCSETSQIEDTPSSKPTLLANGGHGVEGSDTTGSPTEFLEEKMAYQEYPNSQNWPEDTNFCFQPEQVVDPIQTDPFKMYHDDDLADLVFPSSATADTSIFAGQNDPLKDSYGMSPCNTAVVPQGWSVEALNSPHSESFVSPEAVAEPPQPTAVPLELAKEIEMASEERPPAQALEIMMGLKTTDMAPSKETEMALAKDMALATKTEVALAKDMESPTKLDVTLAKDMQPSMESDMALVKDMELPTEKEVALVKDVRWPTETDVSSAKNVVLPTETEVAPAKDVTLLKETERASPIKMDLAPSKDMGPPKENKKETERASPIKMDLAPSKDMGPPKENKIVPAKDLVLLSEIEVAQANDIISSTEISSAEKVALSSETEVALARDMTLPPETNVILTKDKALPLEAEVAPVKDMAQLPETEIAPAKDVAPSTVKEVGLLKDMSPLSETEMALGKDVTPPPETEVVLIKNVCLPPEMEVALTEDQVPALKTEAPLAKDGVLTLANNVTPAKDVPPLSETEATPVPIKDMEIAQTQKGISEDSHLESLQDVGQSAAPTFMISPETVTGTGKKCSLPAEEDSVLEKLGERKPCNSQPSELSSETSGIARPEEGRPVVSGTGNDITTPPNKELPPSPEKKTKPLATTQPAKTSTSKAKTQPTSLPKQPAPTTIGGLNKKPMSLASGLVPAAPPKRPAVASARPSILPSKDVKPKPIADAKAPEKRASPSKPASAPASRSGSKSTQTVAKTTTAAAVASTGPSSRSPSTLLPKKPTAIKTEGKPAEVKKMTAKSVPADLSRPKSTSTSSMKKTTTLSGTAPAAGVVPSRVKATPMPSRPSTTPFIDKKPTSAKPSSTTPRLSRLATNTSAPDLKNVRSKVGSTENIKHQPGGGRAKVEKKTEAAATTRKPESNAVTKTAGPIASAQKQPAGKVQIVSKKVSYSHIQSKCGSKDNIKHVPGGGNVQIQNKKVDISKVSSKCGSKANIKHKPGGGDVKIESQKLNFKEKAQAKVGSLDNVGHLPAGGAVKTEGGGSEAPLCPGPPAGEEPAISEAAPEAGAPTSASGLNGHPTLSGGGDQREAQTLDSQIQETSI
# UniProt Q13123, sequence (Q13123 whole entry, looked up): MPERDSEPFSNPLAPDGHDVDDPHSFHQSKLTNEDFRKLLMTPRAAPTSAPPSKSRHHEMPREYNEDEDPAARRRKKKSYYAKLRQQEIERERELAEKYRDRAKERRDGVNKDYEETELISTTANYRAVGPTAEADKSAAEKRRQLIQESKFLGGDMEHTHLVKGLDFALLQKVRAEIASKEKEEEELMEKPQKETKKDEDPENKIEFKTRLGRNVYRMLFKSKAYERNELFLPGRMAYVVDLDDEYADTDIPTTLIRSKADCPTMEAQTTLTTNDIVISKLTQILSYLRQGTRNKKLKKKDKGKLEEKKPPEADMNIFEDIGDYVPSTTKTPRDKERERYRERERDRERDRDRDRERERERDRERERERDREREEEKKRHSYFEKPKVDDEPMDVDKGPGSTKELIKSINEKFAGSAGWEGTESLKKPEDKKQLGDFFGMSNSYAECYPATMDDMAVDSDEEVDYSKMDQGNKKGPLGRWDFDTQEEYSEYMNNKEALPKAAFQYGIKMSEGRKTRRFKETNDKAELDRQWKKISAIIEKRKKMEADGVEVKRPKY
# UniProt O95232, sequence (O95232 whole entry, looked up): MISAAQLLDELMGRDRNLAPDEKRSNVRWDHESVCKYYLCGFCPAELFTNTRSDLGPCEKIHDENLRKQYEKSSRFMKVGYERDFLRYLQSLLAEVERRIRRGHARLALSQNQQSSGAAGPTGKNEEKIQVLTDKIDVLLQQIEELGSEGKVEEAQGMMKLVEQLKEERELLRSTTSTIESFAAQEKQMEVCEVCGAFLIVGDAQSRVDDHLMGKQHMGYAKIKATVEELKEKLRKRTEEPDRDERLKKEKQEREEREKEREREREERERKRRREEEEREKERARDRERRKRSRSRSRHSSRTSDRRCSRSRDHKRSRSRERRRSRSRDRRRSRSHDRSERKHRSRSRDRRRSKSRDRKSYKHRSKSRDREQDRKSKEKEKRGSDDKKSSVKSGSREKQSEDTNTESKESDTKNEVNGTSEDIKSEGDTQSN
# UniProt Q8IVT5, sequence (Q8IVT5 whole entry, looked up): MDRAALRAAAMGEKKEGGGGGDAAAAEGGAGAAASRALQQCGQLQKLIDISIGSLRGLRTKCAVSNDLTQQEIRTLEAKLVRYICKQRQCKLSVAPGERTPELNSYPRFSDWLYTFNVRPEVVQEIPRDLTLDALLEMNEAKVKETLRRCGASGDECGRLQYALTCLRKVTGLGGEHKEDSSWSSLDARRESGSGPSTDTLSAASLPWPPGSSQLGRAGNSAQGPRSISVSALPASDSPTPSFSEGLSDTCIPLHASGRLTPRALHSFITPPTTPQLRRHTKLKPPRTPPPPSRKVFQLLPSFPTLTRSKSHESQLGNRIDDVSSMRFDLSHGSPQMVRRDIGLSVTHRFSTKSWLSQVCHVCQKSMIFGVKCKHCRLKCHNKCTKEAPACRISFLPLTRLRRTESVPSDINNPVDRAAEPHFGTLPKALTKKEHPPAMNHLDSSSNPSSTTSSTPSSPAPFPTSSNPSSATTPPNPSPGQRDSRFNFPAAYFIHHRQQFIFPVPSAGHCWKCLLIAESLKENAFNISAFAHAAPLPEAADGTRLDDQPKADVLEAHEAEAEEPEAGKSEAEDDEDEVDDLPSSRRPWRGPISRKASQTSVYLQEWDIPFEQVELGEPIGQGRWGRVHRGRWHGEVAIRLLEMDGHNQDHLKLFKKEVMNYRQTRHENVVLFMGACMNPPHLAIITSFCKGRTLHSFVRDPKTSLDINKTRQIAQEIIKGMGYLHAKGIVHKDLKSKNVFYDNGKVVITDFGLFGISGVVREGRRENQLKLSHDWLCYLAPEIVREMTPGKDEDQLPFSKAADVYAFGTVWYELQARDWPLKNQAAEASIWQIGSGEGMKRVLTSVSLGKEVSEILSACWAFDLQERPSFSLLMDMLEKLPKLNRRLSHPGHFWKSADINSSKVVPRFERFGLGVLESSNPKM
row,Target,log2 fold change
1,LAMP2 isoform 2 (UniProt P13473),0.04
2,MIER1 isoform 12 (UniProt Q8N108),0.059
3,MAPK8 isoform 3 (UniProt P45983),0.072
4,LUC7L3 (UniProt O95232),0.023
5,MFSD5 isoform 2 (UniProt Q6N075),0.112
6,IKZF1 isoform 2 (UniProt Q13422),0.052
7,KPNA1 (UniProt P52294),0.079
8,MARCKSL1 (UniProt P49006),-0.032
9,MAP4 (UniProt P27816),-0.058
10,KNTC1 (UniProt P50748),0.106
11,LENG8 (UniProt Q96PV6),-0.356
12,KTN1 (UniProt Q86UP2),0.019
13,JMJD6 isoform 3 (UniProt Q6NYC1),0.055
14,LARP1 (UniProt Q6PKG0),-0.046
15,LRBA (UniProt P50851),0.088
16,KCT2 (UniProt Q8NC54),-0.01

row,Target,log2 fold change
1,IK (UniProt Q13123),-0.006
2,MED1 (UniProt Q15648),0.03
3,LMNA (UniProt P02545),-0.044
4,LUZP1 (UniProt Q86V48),-0.171
5,LRRFIP1 (UniProt Q32MZ4),-0.016
6,INPP1 (UniProt P49441),0.125
7,KSR1 (UniProt Q8IVT5),0.137
8,LEO1 (UniProt Q8WVC0),-0.009
9,LIAS (UniProt O43766),0.008
10,MAPKAPK5 (UniProt Q8IW41),0.015
11,LMBR1 isoform 3 (UniProt Q8WVP7),-0.134
12,KCTD2 (UniProt Q14681),0.022
13,MFSD11 (UniProt O43934),0.104
14,ITM2B (UniProt Q9Y287),0.061
15,IRF3 (UniProt Q14653),0.015
